What follows are sequences tested on VDR:RXRa (NR concentration 270 nM, RXRa partner concentration 90 nM) (assay: PBM binding z-score (relative to random genomic background probes); higher = stronger binding; sequences stand for … in GC…GCGATTGACAGCGTAGAATGAAGG).
Method: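 Protein-binding microarray (Agilent 4x180K custom design, double-stranded 60-nt probes: 5' GC cap, 34-nt variable region, 24-nt constant primer region; full probe sequence given). Purified or IVT nuclear receptor:RXRα heterodimers (3:1 NR:RXRα, mostly 270:90 nM) or homodimers were incubated for 1 h in PBS with 2% milk and no ligand, then detected with Alexa488 antibodies. Fluorescence from o1-orientation probes (~5 replicates averaged) was converted to z-scores against 500 random hg19 background probes. Variable regions are seed direct-repeat (DR0–DR5) sites, all their single-nucleotide variants and half-site ablations.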

| Sequence | PBM binding z-score |
| --- | --- |
| CCTACTGGGGCATTCAGAGGTCATTGATCATATG | 4.47 |
| TCTTGTAGATCAAGCAGGTTAAAAAAGCCTGAGT | 1.04 |
| TCATATAGGTAAAGATGAAAGTCGAACGATATGA | 0.437 |
| GCTATTAGTTGAAAGGGCATCCGAATGATTCTCG | 0.499 |
| CCGACTGGGCCATCAGGTCATTGATATCAACGTT | 1.63 |
| AGAATGAGGTTACCAAAGATCAGGGACACGCTTG | 1.54 |
| GTACGAAGGTGAATAGGTCGTTGATGAGTAGGCG | 0.73 |
| GCTGCTAGGTGAACTGATGGTCAGCTAAAGCTCG | -0.124 |
| TGAATGCGGTTAAAGATCAGGGAACGTGGCGTCG | -0.54 |
| GGACCAAGGTGAATAGGTCGTTGATGAGTAGGCG | 0.886 |
| AGAATGAGGTTATTAAGATCTGGGAATTGCGGTC | 1.33 |
| ACTAGCAGGCCAAGGTTGGGTCACTCAAACAAAG | 0.381 |
| GCTGCTAGGTCAACTGATGGTCAGCTACAGCTCG | 1.51 |
| CCTGCTAGGTCATGGTCAACTAATCTACAGTATG | 2 |
| TGGCCTAGGTCATTCAGGGGCCAGTATAGAAAGC | 2.79 |
| CCTTGCAGGCCAGGGTCACTCAAGCATTTCGCTT | 2.69 |
| CCTAGCAGGCCAATCTGCGTCACTCAAGGCTTGA | -0.714 |
| AGGATGAGGTTACCAAAGATCAGGGAAACGCTTG | 1.45 |
| ATCTCTAGATAACAAGTTCAGTGAAAGAGAGGAC | 1.45 |
| CCAGACAGGTGAGAAGGTATCTCAGCCTCGATTA | -0.224 |

| Sequence | PBM binding z-score |
| --- | --- |
| ATATGTAGGTTAGCTGGGGTCATCCAGACTAGGC | 6.18 |
| CCGACTGGGGCAGAAAGGTTACGATACCATCCGG | 1.2 |
| TCATATAGGTAAATGCTAGGTGAAAGGCCGATCT | 0.727 |
| CCTTACGGGTCACGAGGTTATAACACGACGAGCG | 5.28 |
| CTACCAAGGTGAACAAGGACGTTGATTACTATTC | 3.82 |
| ATACCAAGGTGATTGTGAGGTCGTTGATACTAAC | 3.53 |
| CAATCTAGGTCAAGGTCAAAGTCGGTTTGTGCCA | 4.97 |
| TCGAGTAGGTTATGGGCATTCAGAATGGCGTCGA | -0.235 |
| TTACCAAGGTGAAACGTCGTTGATGCACGCCTTG | -0.243 |
| CCTATTAGTTGACCATAAGGGCAGCCGAAGCTCG | 0.304 |
| CCTACTGGCCCACGAAAGGTCATTGATTCAGTGA | 3.74 |
| TCGTATAGGTAATACAGGTGAAAGTCGGCATCTA | 0.991 |
| CCGACTGGGGCATAAGGTAACCATAAGCCAGCCC | -0.407 |
| AATAGAGGGTCATCGTAGGCCAGAGTACGCACAG | 4.64 |
| CCTACTGGGCCAAGAAGGTCATTGATGCCGATAA | 3.97 |
| GCGACTGGGGCAAAGCAGGTTACCATGAGGTTGG | 0.114 |
| GCTACAGGGTCAAGGCCAGAGTACGCGTATTGAT | 4.28 |
| CCTACTGGGCCAAAAAGGTCTTTGATGCCGATAA | -0.154 |
| TAGCCTACGTCATGGGCCAGTATACCACGCGAAC | -0.472 |
| ATATGTAGGTTACATCCGGGTCACTCAGGCTATG | 3.71 |
